Test results from PubChem BioAssay AID1159580 (chemical genetic matrix, 2015).
About 2,000 (36%) of roughly 5,500 compounds were called active. Not shown: some 18% with an inconclusive outcome. Rule as the data show it: active = normalized growth mostly below about 0.91 (no sharp cut-off); inconclusive = no clear call, values can overlap the other calls; inactive = mostly above about 0.92. Some of the results follow.

Experiment: chemical genetic growth profiling, strain panel (AID 1159580);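 also: tested at 20 µM; growth read once vehicle control cultures reached saturation at 30 °C; 1 = growth at the plate median or of vehicle wells; lower values mean less growth of the strain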
Conditions: S. cerevisiae deletion strains, growth OD
[1] = locus YAL013W, strain DEP1, stronger effect = lower value
[2] = locus YGR078C, strain PAC10, stronger effect = lower value
[3] = locus YJR075W, strain HOC1, stronger effect = lower value
[4] = locus YNL322C, strain KRE1, stronger effect = lower value
[5] = locus YPL055C, strain LGE1, stronger effect = lower value
[6] = locus YPL241C, strain CIN2, stronger effect = lower value
[7] = locus YHR030C, strain SLT2, stronger effect = lower value

Measured: normalized growth

COc1ccc2c(c1)C13CCCCC1C(C2)N(C)CC3 (stereo unspecified)
inactive: [1] 1.02 | locus YAL040C, strain CLN3, stronger effect = lower value 0.995 | locus YCL061C, strain MRC1 (second series), stronger effect = lower value 1 | locus YDR363W, strain ESC2, stronger effect = lower value 0.952 | locus YER002W, strain NOP16, stronger effect = lower value 1 | [2] 0.995 | locus YGR229C, strain SMI1, stronger effect = lower value 0.991 | [3] 0.985 | locus YNL128W, strain TEP1, stronger effect = lower value 1.01 | locus YNL175C, strain NOP13, stronger effect = lower value 1.01 | locus YNL197C, strain WHI3, stronger effect = lower value 1.01 | locus YNL224C, strain SQS1, stronger effect = lower value 1.01 | [4] 1 | locus YOR083W, strain WHI5 (second series), stronger effect = lower value 0.97 | [5] 0.967 | [6] 0.998

CC[C@@H](CO)NC(=O)[C@@H]1C=C2c3cccc4c3c(cn4C)C[C@H]2N(C)C1
inactive: [7] 1 | locus YHR079C, strain IRE1, stronger effect = lower value 0.989 | locus YJL095W, strain BCK1, stronger effect = lower value 0.981 | locus YJR066W, strain TOR1, stronger effect = lower value 0.926 | locus YLR113W, strain HOG1, stronger effect = lower value 1.02 | locus YNL183C, strain NPR1, stronger effect = lower value 0.928 | locus YOR231W, strain MKK1, stronger effect = lower value 1 | locus YPL256C, strain CLN2, stronger effect = lower value 0.973

CCOC(=O)CC(=O)CSc1nnc(N)s1
inactive: [1] 0.998 | locus YBR229C, strain ROT2, stronger effect = lower value 0.988 | locus YCL061C, strain MRC1, stronger effect = lower value 1.04 | locus YDL101C, strain DUN1, stronger effect = lower value 1.04 | locus YDR150W, strain NUM1, stronger effect = lower value 1 | locus YEL061C, strain CIN8, stronger effect = lower value 1 | [2] 1.02 | [7] 1.13 | locus YHR087W, strain rtc3, stronger effect = lower value 0.992 | locus YJR043C, strain POL32, stronger effect = lower value 1.06 | [3] 1.01 | locus YLR039C, strain RIC1, stronger effect = lower value 1 | locus YLR058C, strain SHM2 (second series), stronger effect = lower value 0.999 | locus YLR085C, strain ARP6, stronger effect = lower value 1.04 | locus YLR262C, strain YPT6, stronger effect = lower value 1.01 | locus YML094W, strain GIM5, stronger effect = lower value 1.02 | locus YMR219W, strain ESC1, stronger effect = lower value 1 | locus YMR263W, strain SAP30, stronger effect = lower value 1.02 | locus YMR307W, strain GAS1, stronger effect = lower value 0.985 | locus YNL153C, strain GIM3, stronger effect = lower value 1.05 | locus YNL298W, strain CLA4 (second series), stronger effect = lower value 1.05 | [4] 1.02 | locus YNR030W, strain Alg12, stronger effect = lower value 1.02 | locus YOL006C, strain TOP1, stronger effect = lower value 1.13 | [5] 0.978 | [6] 1.02 | locus YPR135W, strain CTF4, stronger effect = lower value 1.11
